# Data taken from article PMC12864922, “TDP-43 directly inhibits mRNA accumulation in neurites through modulation of mRNA stability”.
# Over roughly 9,900 sequences, “r (bound/input frequency ratio)” has its median near 0.7; the highest 2% begin near 6.5. The sample as a whole holds a higher share of the highest values than the screen did.
# B1: ENSMUSG00000029028.135|Lrrc47 (ssRNA)
# RNA: GGGAGUUCUACAGUCCGACGAUCGCUUCGAUAUCCGCAUGCUAAGGCAUUCUAUUGAACAGUAUUUAUUUUUCUACAACAUGUUAAUAGAAUUUUUUUUUAAAUCAGCUGUGCAUAGACAGUUGAGAACAUCAUGUUGUGAGUGUAAUCUUCUUAGAGCUUGUUUCCAGGCACCGUGCUGCCGCCAUGCUCCCAGGGCAGCAUCUGCCUUCCACGGCUGUGCUUGGAACUGUAGUGCUGGUCGUUGUUGGCACAUCUGCGCCUUGGCCAAGGAAGUUAUCUAUGUCCGUGUAGUCCUUUGUAGCUCUUGCGGUCGCACUAGUGUGGAAUUCUCGGGUGUCAAGG
# B2: ENSMUSG00000031028.662|Tub (ssRNA)
# RNA: GGGAGUUCUACAGUCCGACGAUCGCUUCGAUAUCCGCAUGCUACUGGACCCCAUACUGGUGACCAGCUUGGUGAGGACAGGCAAAAUUUCUCUAGCUGAGAGCACACUUAGCCAGUUUUCACGCCUAGAACAUAUAUGUCGAUUUGCACAUGAUUGUCUUUUCCUAUUUUGGAGUGGUCAGACAUUUUAUUUUUGUUCAAAAUUAUCUGGAGUUUUAGACAAACUUGCAAAACUGUGCUUUUAUUAAGUGACUUUUUGAAUAAACUUUUUGGUAUUCUGAAGCAAAUGUAUUUAUUUAUUGGUCUCUUGCGGUCGCACUAGUGUGGAAUUCUCGGGUGUCAAGG
# B3: ENSMUSG00000028439.182|Fam219a|1:10;12:16;18:34;36:53;63:70 (ssRNA)
# RNA: GGGAGUUCUACAGUCCGACGAUCGCUUCGAUAUCCGCAUGCUAACACACACACCCACACCCACACACAUACACACACCCACACACACACACACACAUGUACCCGACACACACAUGAGCCUAUCUGUCCAGGGAACCAGAUUGGUGUCCGAGAUGAGGAAAUGGCUGUGGCCUGGGAAAUCAGUGAGAGGCCGCUUGGGAAUGAGAAUGCAGUGGACUGAAAGCACAGCCUGGCCAUCUGGAACCUGGGUUCUGGUCCCAGCCUCGGCAUUCUCCCUGAGCUCCUAAGCAAUUCCCAGGCUUCUCUCUUGCGGUCGCACUAGUGUGGAAUUCUCGGGUGUCAAGG
# B4: ENSMUSG00000028439.183|Fam219a|6:10;12:28;30:47;57:64 (ssRNA)
# RNA: GGGAGUUCUACAGUCCGACGAUCGCUUCGAUAUCCGCAUGCUAUGUGCCACACCCACACACAUACACACACCCACACACACACACACACAUGUACCCGACACACACAUGAGCCUAUCUGUCCAGGGAACCAGAUUGGUGUCCGAGAUGAGGAAAUGGCUGUGGCCUGGGAAAUCAGUGAGAGGCCGCUUGGGAAUGAGAAUGCAGUGGACUGAAAGCACAGCCUGGCCAUCUGGAACCUGGGUUCUGGUCCCAGCCUCGGCAUUCUCCCUGAGCUCCUAAGCAAUUCCCAGGCUUCUCUAGGGCUCUUGCGGUCGCACUAGUGUGGAAUUCUCGGGUGUCAAGG
# B5: ENSMUSG00000028439.181|Fam219a|7:16;18:22;24:40;42:59;69:76 (ssRNA)
# RNA: GGGAGUUCUACAGUCCGACGAUCGCUUCGAUAUCCGCAUGCUAUGUGCCACACACACACCCACACCCACACACAUACACACACCCACACACACACACACACAUGUACCCGACACACACAUGAGCCUAUCUGUCCAGGGAACCAGAUUGGUGUCCGAGAUGAGGAAAUGGCUGUGGCCUGGGAAAUCAGUGAGAGGCCGCUUGGGAAUGAGAAUGCAGUGGACUGAAAGCACAGCCUGGCCAUCUGGAACCUGGGUUCUGGUCCCAGCCUCGGCAUUCUCCCUGAGCUCCUAAGCAAUUCCCAGCUCUUGCGGUCGCACUAGUGUGGAAUUCUCGGGUGUCAAGG
# B6: ENSMUSG00000028439.182|Fam219a (ssRNA)
# RNA: GGGAGUUCUACAGUCCGACGAUCGCUUCGAUAUCCGCAUGCUAUGUGUGUGUGCGUGUGCGUGUGUGUAUGUGUGUGCGUGUGUGUGUGUGUGUGUUGUACCCGAGUGUGUGUUGAGCCUAUCUGUCCAGGGAACCAGAUUGGUGUCCGAGAUGAGGAAAUGGCUGUGGCCUGGGAAAUCAGUGAGAGGCCGCUUGGGAAUGAGAAUGCAGUGGACUGAAAGCACAGCCUGGCCAUCUGGAACCUGGGUUCUGGUCCCAGCCUCGGCAUUCUCCCUGAGCUCCUAAGCAAUUCCCAGGCUUCUCUCUUGCGGUCGCACUAGUGUGGAAUUCUCGGGUGUCAAGG
# B7: ENSMUSG00000028439.181|Fam219a (ssRNA)
# RNA: GGGAGUUCUACAGUCCGACGAUCGCUUCGAUAUCCGCAUGCUAUGUGCCUGUGUGUGUGCGUGUGCGUGUGUGUAUGUGUGUGCGUGUGUGUGUGUGUGUGUUGUACCCGAGUGUGUGUUGAGCCUAUCUGUCCAGGGAACCAGAUUGGUGUCCGAGAUGAGGAAAUGGCUGUGGCCUGGGAAAUCAGUGAGAGGCCGCUUGGGAAUGAGAAUGCAGUGGACUGAAAGCACAGCCUGGCCAUCUGGAACCUGGGUUCUGGUCCCAGCCUCGGCAUUCUCCCUGAGCUCCUAAGCAAUUCCCAGCUCUUGCGGUCGCACUAGUGUGGAAUUCUCGGGUGUCAAGG
# B8: ENSMUSG00000028439.183|Fam219a (ssRNA)
# RNA: GGGAGUUCUACAGUCCGACGAUCGCUUCGAUAUCCGCAUGCUAUGUGCGUGUGCGUGUGUGUAUGUGUGUGCGUGUGUGUGUGUGUGUGUUGUACCCGAGUGUGUGUUGAGCCUAUCUGUCCAGGGAACCAGAUUGGUGUCCGAGAUGAGGAAAUGGCUGUGGCCUGGGAAAUCAGUGAGAGGCCGCUUGGGAAUGAGAAUGCAGUGGACUGAAAGCACAGCCUGGCCAUCUGGAACCUGGGUUCUGGUCCCAGCCUCGGCAUUCUCCCUGAGCUCCUAAGCAAUUCCCAGGCUUCUCUAGGGCUCUUGCGGUCGCACUAGUGUGGAAUUCUCGGGUGUCAAGG
# Target: TDP-43 (Homo sapiens, UniProt Q13148 1-414)
# Experiment: RNA Bind-n-Seq with designed 260-mer pool; 25 mM Tris-HCl, 150 mM KCl, 3 mM MgCl2, BSA (printed 500 mg/mL), 20 units/mL SUPERase IN; pH not stated; 500 nM RNA pool, 1 h, 4 C; TDP-43 5, 50, 500 nM; high values mean tight binding
# Conditions: protein: recombinant; tags: SBP (GST cleaved off with PreScission; pGEX-GST-SBP)
# In short: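 Duplicate measurements used two independent batches of recombinant SBP-tagged TDP-43, which was captured on streptavidin beads at 5, 50 or 500 nM. The beads were incubated with 500 nM of an in vitro-transcribed 260-nt 3′ UTR oligo pool for 1 h at 4 °C in 25 mM Tris-HCl, 150 mM KCl, 3 mM MgCl2, BSA and SUPERase IN. After washing, biotin elution, reverse transcription, PCR amplification and sequencing, binding was expressed as R: each oligo's normalized read abundance in the bound sample over its abundance in input.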
# Sequence of TDP-43 (Q13148 whole entry): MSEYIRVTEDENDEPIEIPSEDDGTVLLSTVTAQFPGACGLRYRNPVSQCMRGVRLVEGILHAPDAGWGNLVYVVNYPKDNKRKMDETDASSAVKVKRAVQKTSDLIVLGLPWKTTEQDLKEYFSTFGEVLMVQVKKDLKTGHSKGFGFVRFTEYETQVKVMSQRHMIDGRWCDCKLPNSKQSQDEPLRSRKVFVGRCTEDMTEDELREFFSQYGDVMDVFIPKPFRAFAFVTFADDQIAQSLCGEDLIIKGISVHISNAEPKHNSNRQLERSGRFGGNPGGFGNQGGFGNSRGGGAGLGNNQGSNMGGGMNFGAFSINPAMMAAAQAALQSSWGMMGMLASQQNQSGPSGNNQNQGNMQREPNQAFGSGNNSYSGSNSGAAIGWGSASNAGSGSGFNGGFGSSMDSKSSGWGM
row,Binder,binding signal
1,B1,0.359 R (bound/input frequency ratio)
2,B2,0.163 R (bound/input frequency ratio)
3,B3,3.29 R (bound/input frequency ratio)
4,B4,2.29 R (bound/input frequency ratio)
5,B5,3.16 R (bound/input frequency ratio)
6,B6,6.82 R (bound/input frequency ratio)
7,B7,6.58 R (bound/input frequency ratio)
8,B8,5.72 R (bound/input frequency ratio)
